High-throughput results: PubChem BioAssay, National Center for Advancing Translational Sciences (NCATS)
This is a sample that favours compounds with a hit; in the whole collection about 21% have one here.
DT40 TDP1 no CPT: qHTS for Inhibitors of human tyrosyl-DNA phosphodiesterase 1 (TDP1): qHTS in cells in absence of CPT. Potency, µM (series often up to 46.2 µM), without a hit: at the highest dose activity change, negative = growth inhibition, usual class: inhibitors. DT40 Tdp1-/- hTDP1 cells, no CPT, ATP luminescence, 48 h. AID 686978, 2013. 420,000 compounds, 15% hits; also: potency is read from the fitted curve at half-maximal effect; % is scaled to controls: 0 for no effect and ±100 for the full control effect; nearly all actives have a fitted effect of over 55% in size
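Compound effects on proliferation are scored in DT40 Tdp1-/-;hTDP1 cells in the absence of CPT. ATP levels (CellTiter-Glo luminescence) are recorded after a ≥48 hr, 37 °C incubation.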
ClpP mod: qHTS Assay for Activators of ClpP | ATP-dependent Clp protease proteolytic subunit (Bacillus subtilis (strain 168)), P80244 | purified B. subtilis ClpP, FRET peptide cleavage, 20 min | Potency, µM (highest dose often 57.5 µM), for the others: top-dose activity change, negative = active | 340,000 compounds, 1.9% hits; active = well fitted falling curve with a large enough effect; inconclusive = small, poorly fitted or top-dose-only effect; inactive = no such curve, though single readings can be large or run the other way; also: potency is read from the fitted curve at half-maximal effect; the source files actives as falling curves though it sought activators and does not explain the sign; nearly all actives have a fitted effect of over 65% in size
Target sequence (P80244 whole entry, looked up): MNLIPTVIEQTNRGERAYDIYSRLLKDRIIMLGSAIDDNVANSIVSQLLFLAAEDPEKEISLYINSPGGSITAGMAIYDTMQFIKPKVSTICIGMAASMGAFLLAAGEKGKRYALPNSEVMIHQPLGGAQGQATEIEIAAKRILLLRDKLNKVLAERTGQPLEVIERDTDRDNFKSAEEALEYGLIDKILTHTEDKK
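FRET quenching reversal measured ClpP activation: 10 microg/mL B. subtilis ClpP at pH 8 with the FRET-FV decapeptide, read at 430 nm after 320 nm excitation. The 20-min minus 0-min signal was scaled between DMSO/no-enzyme wells and ADEP (5.8 microM final).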
D3 ag: agonists of human D3 dopamine receptor; P35462; D3R DiscoveRx beta-arrestin cells, luminescence, 90 min; max activation, %; 410,000 compounds, 0.58% hits; AID 652048; in the data active = max activation above about 30%; also: 0% is about no effect
Target sequence (P35462 whole entry, looked up): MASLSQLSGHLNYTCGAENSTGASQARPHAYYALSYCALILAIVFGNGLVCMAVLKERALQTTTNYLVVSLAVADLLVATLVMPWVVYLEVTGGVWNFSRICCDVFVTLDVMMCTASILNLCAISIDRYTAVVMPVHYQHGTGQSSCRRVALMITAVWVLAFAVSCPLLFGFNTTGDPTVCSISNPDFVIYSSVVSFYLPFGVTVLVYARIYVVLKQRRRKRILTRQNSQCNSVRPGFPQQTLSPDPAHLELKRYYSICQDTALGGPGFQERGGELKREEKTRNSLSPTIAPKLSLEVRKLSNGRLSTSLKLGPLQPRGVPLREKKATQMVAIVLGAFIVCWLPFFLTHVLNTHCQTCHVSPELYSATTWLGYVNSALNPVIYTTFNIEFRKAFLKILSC
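Cells at 1500/well, incubated overnight, then treated with pinned compounds (dopamine as control) for 90 min at 37 degrees C. DiscoveRx reagent added for 30 - 60 minutes at room temperature; luminescence read.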
TDP1 cell CPT: growth inhibition of DT40 Tdp1-/-;hTDP1 cells with camptothecin (screen for TDP1 inhibitors); 420,000 compounds, 12% hits; Potency, µM (doses to about 46.2 µM), for inactives: at the highest dose activity change, negative = growth inhibition, most hits filed as inhibitors; chicken DT40 Tdp1-/-;hTDP1 cells + 20 nM CPT, ATP luminescence, 48 h; also: potency is read from the fitted curve at half-maximal effect; % is scaled to controls: 0 for no effect and ±100 for the full control effect; nearly all actives have a fitted effect of over 55% in size
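Chicken DT40 Tdp1-/- cells stably complemented with human TDP1 were seeded at 400 cells/well in medium containing 20 nM camptothecin, exposed to pin-transferred compounds, and grown at 37 °C for at least 48 hr. Viability was read as ATP luminescence.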
DRD3 antagonist: antagonists of human D3 dopamine receptor | AID 652054 | P35462 | D3R cells, DiscoveRx beta-arrestin luminescence, antagonist mode; stronger effect = lower value | max response, negative = inhibition, % | 360,000 compounds, 2.5% hits; in the data active = max response below about -50%; inconclusive = no clear call, values can overlap the other calls; also: % is scaled to controls: 0 for no effect and ±100 for the full control effect
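Cells plated overnight at 1500 cells/well, then exposed to library compounds with dopamine controls for 90 minutes at 37 degrees C. DiscoveRx reagent added for 30–60 minutes at room temperature; luminescence read, quantitative HTS format.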
IL1B secr inh: inflammasome signaling inhibition, IL-1 beta readout; THP-1 LPS/ATP IL-1B secretion, AlphaLISA, 16 h; stronger effect = lower value; activity change, % at 57.5 µM; 360,000 compounds, 4.7% hits; in the data active = activity change below about -50%; inconclusive = mostly about -30% to -49%; also: % is scaled to controls: 0 for no effect and ±100 for the full control effect
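THP-1 cells pretreated 1 hr with compounds (up to 57.5 uM final), then stimulated with LPS (250 ng/mL final) plus ATP (1.25 mM final); secreted IL-1B measured by AlphaLISA after 16 hr, decreased signal indicating inhibition.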
Starred values were filed as active, the others as inactive; ? = inconclusive; nt = not tested or not shown; ! = a repeat was not active; [ ] = remark or other dose. Unless noted, calls follow the shape of the dose curve; as a rule, active = well fitted inhibition curve with a large enough effect; inconclusive = small, poorly fitted or top-dose-only effect; inactive = flat fitted curve, though single readings scatter.

SMILES	DT40 TDP1 no CPT	ClpP mod	D3 ag	TDP1 cell CPT	DRD3 antagonist	IL1B secr inh
COc1cc(C(CCN2CCCC(C)C2)c2c(OC)cc(OC)c3c(-c4ccccc4)cc(=O)oc23)cc(OC)c1OC (configuration not stated)	18µM*	0%	-30	?	-51*	-10
CCc1ccc(CNC(=O)CCN2C(=O)COc3ccccc32)cc1	?	-2%	-22	5%	nt	nt
COc1cc(Cl)ccc1OC1(C)CCN(Cc2c(F)cccc2F)C1 (configuration not stated)	?	-1%	-9	?	-24	9
Cc1c2c(=O)n(-c3nc4ccccc4s3)nc-2cc(O)n1Cc1ccccc1	15µM*	-1%	-3	21µM*	2	0
COc1ccc(CN(C)S(=O)(=O)c2nnc(NC(=O)C(C)C)s2)cc1OC	10µM*	-3%	29	12µM*	nt	nt
O=C(Nc1c(-c2ccccc2)nc2ccccn12)c1ccc(Br)cc1	?	-2%	-4	?	nt	nt
COc1ccc(C(=O)NCC(=O)N/N=C/c2ccc(C)o2)cc1OC	12%	-4%	-3	20%	7	2
CCN(CC)C(=O)Oc1ccc2c(=O)c(-c3ccc(OC)cc3)coc2c1	23µM*	-1%	18	?	18	-60*
CCOC(=O)c1c(S(=O)(=O)N2CCC(C(=O)N3CCN(c4cc(C)ccc4C)CC3)CC2)c(C)n(C)c1C	23µM*	3%	-13	?	nt	nt
O=C(NC1CCCCC1)C(=O)c1c[nH]c2ccccc12	?	0%	-6	-28%	?	?
Cc1ccc(C(=O)c2cn(CC(=O)NC3CCCCC3)c3nc(C)ccc3c2=O)cc1	?	-3%	2	-27%	nt	nt
NNC(=O)c1ccc(-c2cccc([N+](=O)[O-])c2)o1	-10%	-1%	1	?	-22	-25
CS(=O)(=O)N1CCc2cc(S(=O)(=O)NCc3ccccc3Cl)ccc21	-29%	-2%	-9	-24%	nt	nt
COc1ccc(-c2onc(C)c2C)cc1S(=O)(=O)NCc1ccc(Br)cc1	13µM*	-1%	-12	10µM*	nt	nt
N/C(Cc1ccc([N+](=O)[O-])cc1)=N\OC(=O)c1ccc(Br)cc1	?	2%	1	?	8	?
COc1ccc(CCNC(=O)c2cc(Nc3cc(C)cc(C)c3)nc3ccccc23)cc1OC	8.2µM*	41%	-14	8.2µM*	nt	nt
CCc1ccc(NC(=O)C(=O)NCC(c2cccnc2)N2CCOCC2)cc1 (configuration not stated)	?	-1%	-6	?	nt	nt
Cn1cccc1/C=C1\Cc2ccccc2C1=O	-17%	2%	4	-3%	26	15
CCCN(CC(=O)Nc1ccc(Cl)cc1Cl)C(=O)/C=C/c1ccco1	16µM*	-6%	-7	?	-3	-24
Cc1n[nH]c(=O)c2c(NC(=O)CSc3nc4ccccc4c(=O)n3CCCOC(C)C)oc(C)c12	?	0%	3	?	-1	?
O=c1[nH]c(=O)c2[nH]c(=S)[nH]c2[nH]1	16%	nt	-5	-25%	28	8
Cc1ccc(-c2nnc3n2N=C(c2ccc(Br)cc2)CS3)cc1	?	-4%	-3	23µM*	-11	-20
COc1ccc(NC(=O)C2CCCN(C(=O)c3ccc(Cl)cc3)C2)cc1Cl (configuration not stated)	18µM*	2%	-5	21µM*	-29	?
COc1ccc(O)c(/C=c2/sc3nc4cc(C)c(C)cc4n3c2=O)c1	16µM*	-3%	-4	16µM*	-16	15
CS(=O)(=O)Nc1c(O)ccc2c1CCC[C@H]2C1=NCCN1	-7%	nt	nt	2%	nt	nt
SMILES	DT40 TDP1 no CPT	ClpP mod	D3 ag	TDP1 cell CPT	DRD3 antagonist	IL1B secr inh
O=C(CC1C[C@H](C(=O)N2CCOCC2)[C@@]2(CCC3CCCC3)c3[nH]c4ccccc4c3CCN2C1=O)NCCc1ccccn1 (some centres not stated)	?	-3%	-1	21µM*	52	0
Cc1ccc(OCC(=O)NC2CCS(=O)(=O)C2)c(C)c1 (configuration not stated)	17%	1%	-2	0%	-3	19
Cc1nn(C(=O)c2cccc(F)c2)c(C)c1S(=O)(=O)N1CCCCCC1	6%	1%	-1	-5%	nt	nt
Cc1cc(C(=O)CSc2nc(N)cc(N)n2)c(C)n1-c1cccc(C(F)(F)F)c1	?	1%	4	23µM*	33	-11
CCCCNC(=S)NNC(=O)CCn1cc(C)cn1	-22%	1%	-12	-12%	-14	-1
O=S1(=O)[C@H]2C[C@@H]3C=C[C@@]2(CN1Cc1ccc(Cl)cc1)O3	-14%	2%	14	-23%	-2	-9
CCC1CN(CCNC(=O)c2cccc3nccnc23)Cc2cc(OC)ccc2O1 (configuration not stated)	?	nt	nt	9%[9.04 µM]	nt	nt
CNc1ccccc1C(C)(C)c1cc(C)[nH]n1	?	0%	-5	16µM*	3	6
O=C(NC(=S)NCCC1=CCCCC1)c1ccc(Br)o1	-26%	nt	-13	?	-9	-7
CC(C)c1ccc(NC(=O)[C@H](NC(=O)[C@@H]2Cc3ccccc3CN2)c2ccccc2)cc1	?	nt	-19	?	-98*	-15
CC(=O)c1ccc(N2CCN(C(=O)c3nn(C)c4c3CS(=O)(=O)c3ccccc3-4)CC2)cc1	?	-10%	-2	?	19	-10
COC(=O)C1=C(C)NC(C)=C([N+](=O)[O-])C1c1ccccc1C(F)(F)F (configuration not stated)	12µM*!	-5%	-43	17µM*	?	-12
S=C(NCc1ccncc1)Nc1cccc(Cl)c1	-15%	-5%	2	-8%	?	-2
O=c1[nH][nH]c(-c2ccccc2O)c1C(C[N+](=O)[O-])c1ccccc1 (configuration not stated)	5.2µM*	3%	4	4.6µM*	-5	2
Cc1cc(C)nc(N2CCC(C(=O)NCCc3ccc(F)cc3)CC2)n1	9.2µM*	?	-4	16µM*	-9	42
Cc1ccc(-n2ncc3c(N4CCN(C)CC4)ncnc32)cc1C	?	-1%	12	?	nt	nt
Cc1cccc(OCCC(=O)Nc2ccc(F)c(F)c2)c1	-8%	-1%	-18	-4%	-8	?
CC1(C)C(=O)OC(c2cccn2-c2ccc([N+](=O)[O-])cc2)C(C)(C)C1=O (configuration not stated)	23µM*	1%	1	15µM*	16	-9
